PubChem BioAssay (EPA / NIEHS)
Activity calls are given as the source filed them. Rule for the calls: active = hit-call score of the fitted dose curve at least 0.9, where 1 is the maximum; inactive = score below 0.9.

What was measured:
Settings in all cases: mRNA level, 48 h; actives raise or lower the signal
[1] = read-out: Fatty Acid-Binding Protein 1 (FABP1), FABP1 (gene 2168); experiment: LTEA_HepaRG_FABP1: Life Technologies and Expression Analysis (LTEA) Assay for Fatty Acid-Binding Protein 1 (FABP1) using HepaRG (AID 2283494)
Summary of the method: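 FABP1 expression by TaqMan qRT-PCR, normalised to three housekeeping genes, in HepaRG cells after 48 h chemical treatment. Eight-point half-log series topping at 100 uM in 0.5% DMSO, duplicates; gain or loss fitted relative to vehicle.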

[2] = read-out: Cytochrome P450 4A22 (Homo sapiens) (UniProt Q5TCH4); experiment: LTEA_HepaRG_CYP4A22: Life Technologies and Expression Analysis (LTEA) Assay for Cytochrome P450 4A22 (CYP4A22) using HepaRG (AID 2283495)
Summary of the method: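 Gene expression measured by qRT-PCR against three housekeeping genes (ACTB, GAPDH, POLR2A), with gain or loss fitted relative to 0.5% DMSO vehicle. HepaRG cultures received 48 h chemical treatment, top concentration 100 uM, half-log steps, duplicate wells.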

[3] = read-out: Cytochrome P450 7A1 (Homo sapiens) (UniProt P22680); experiment: LTEA_HepaRG_CYP7A1: Life Technologies and Expression Analysis (LTEA) Assay for Cytochrome P450 7A1 (CYP7A1) using HepaRG (AID 2283496)
Summary of the method: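 Using 0.5% DMSO as vehicle and baseline, chemicals were tested in duplicate over an 8-point range from 100 uM on HepaRG cells for 48 h; qRT-PCR signals were normalised to ACTB, GAPDH and POLR2A.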

[4] = read-out: Glutathione S-Transferase (GSTA2), GSTA2 (gene 2939); experiment: LTEA_HepaRG_GSTA2: Life Technologies and Expression Analysis (LTEA) Assay for Glutathione S-Transferase (GSTA2) using HepaRG (AID 2283497)
Summary of the method: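 GSTA2 transcript levels came from Fluidigm TaqMan qRT-PCR normalized to three housekeeping genes, fitted in both directions against DMSO. HepaRG cultures received chemicals for 48 h in serum-free induction medium (0.5% DMSO), 8 half-log concentrations up to 100 uM, duplicate.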

[5] = read-out: Glutamate-cysteine ligase catalytic (GCLC), GCLC (gene 2729); experiment: LTEA_HepaRG_GCLC: Life Technologies and Expression Analysis (LTEA) Assay for Glutamate-cysteine ligase catalytic (GCLC) using HepaRG (AID 2283498)
Summary of the method: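 Expression by TaqMan qRT-PCR, normalized to three housekeeping genes (ACTB, GAPDH, POLR2A), with up- or down-regulation fitted against DMSO. HepaRG cells dosed in duplicate for 48 h with 8 half-log concentrations up to 100 uM, vehicle 0.5% DMSO.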

[6] = read-out: growth arrest and DNA damage 45 (GADD45G), GADD45G (gene 10912); experiment: LTEA_HepaRG_GADD45G: Life Technologies and Expression Analysis (LTEA) Assay for growth arrest and DNA damage 45 (GADD45G) using HepaRG (AID 2283499)
Summary of the method: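 GADD45G transcript level by qRT-PCR (housekeeping-normalized: ACTB, GAPDH, POLR2A) after 48 h chemical treatment of a single HepaRG lot in serum-free induction medium; eight-point half-log series up to 100 uM in 0.5% DMSO, duplicates, up- or down-regulation scored.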

[7] = read-out: Glutamate-cysteine ligase regulatory (GCLM), GCLM (gene 2730); experiment: LTEA_HepaRG_GCLM: Life Technologies and Expression Analysis (LTEA) Assay for Glutamate-cysteine ligase regulatory (GCLM) using HepaRG (AID 2283500)
Summary of the method: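 In this multiplexed HepaRG gene-expression assay, GCLM mRNA change after 48 h treatment (8 concentrations, max 100 uM) was scored against DMSO by bidirectional curve fitting.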

[8] = read-out: Glutathione S-transferase M3 (GSTM3), GSTM3 (gene 2947); experiment: LTEA_HepaRG_GSTM3: Life Technologies and Expression Analysis (LTEA) Assay for Glutathione S-transferase M3 (GSTM3) using HepaRG (AID 2283501)
Summary of the method: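 GSTM3 transcript levels came from Fluidigm TaqMan qRT-PCR normalized to three housekeeping genes, fitted in both directions against DMSO. HepaRG cultures received chemicals for 48 h in serum-free induction medium (0.5% DMSO), 8 half-log concentrations up to 100 uM, duplicate.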

[9] = read-out: Heat shock 70 kDa protein 1 (HSPA1A), gene 3303; experiment: LTEA_HepaRG_HSPA1A: Life Technologies and Expression Analysis (LTEA) Assay for Heat shock 70 kDa protein 1 (HSPA1A) using HepaRG (AID 2283502)
Summary of the method: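 An oxidative-stress marker readout: HepaRG cells treated 48 h in duplicate with an eight-point series (highest 100 uM) had HSPA1A mRNA quantified by TaqMan qRT-PCR. Activity was fitted in both directions using 0.5% DMSO as baseline.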

[10] = read-out: 3-Hydroxy-3-Methylglutaryl-CoA Synthase 2 (HMGCS2), HMGCS2 (gene 3158); experiment: LTEA_HepaRG_HMGCS2: Life Technologies and Expression Analysis (LTEA) Assay for 3-Hydroxy-3-Methylglutaryl-CoA Synthase 2 (HMGCS2) using HepaRG (AID 2283504)
Summary of the method: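 Readout is HMGCS2 transcript by qRT-PCR, housekeeping-normalised (ACTB/GAPDH/POLR2A) and fitted bidirectionally against 0.5% DMSO. Differentiated HepaRG cells received chemicals 48 h, duplicate wells, eight half-log concentrations topping at 100 uM.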

HGF (gene 3082) = experiment: LTEA_HepaRG_HGF: Life Technologies and Expression Analysis (LTEA) Assay for Hepatocyte Growth Facto (HGF) using HepaRG (AID 2283505)
Summary of the method: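 HGF transcript was quantified by TaqMan qRT-PCR against three housekeeping genes after 48 h treatment of HepaRG cells. Exposure ran in duplicate over eight half-log steps topping at 100 uM in 0.5% DMSO vehicle.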

[11] = read-out: Insulin Like Growth Factor 1 (IGF1), IGF1 (gene 3479); experiment: LTEA_HepaRG_IGF1: Life Technologies and Expression Analysis (LTEA) Assay for Insulin Like Growth Factor 1 (IGF1) using HepaRG (AID 2283506)
Summary of the method: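 Endpoint: IGF1 mRNA change by qRT-PCR, housekeeping-normalized, fitted bidirectionally relative to 0.5% DMSO vehicle. Human HepaRG cells were treated 48 h in serum-free induction medium, eight half-log concentrations topping at 100 uM.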

[12] = read-out: Intercellular Adhesion Molecule 1 (ICAM1), ICAM1 (gene 3383); experiment: LTEA_HepaRG_ICAM1: Life Technologies and Expression Analysis (LTEA) Assay for Intercellular Adhesion Molecule 1 (ICAM1) using HepaRG (AID 2283507)
Summary of the method: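 ICAM1 transcript levels measured by qRT-PCR, normalized to three housekeeping genes (ACTB, GAPDH, POLR2A), after 48 h chemical exposure of HepaRG cells. Duplicate eight-point half-log series from 100 uM in 0.5% DMSO; gain or loss fitted against vehicle.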

[13] = read-out: Insulin-like growth factor-binding protein 1 (IGFBP1), IGFBP1 (gene 3484); experiment: LTEA_HepaRG_IGFBP1: Life Technologies and Expression Analysis (LTEA) Assay for Insulin-like growth factor-binding protein 1 (IGFBP1) using HepaRG (AID 2283508)
Summary of the method: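 Read-out is qRT-PCR transcript level normalized to three housekeeping genes, fitted in both directions against 0.5% DMSO. Differentiated HepaRG cells received eight half-log concentrations (top 100 uM) in duplicate for 48 h in serum-free induction medium.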

[14] = read-out: Interleukin 6 (IL6), IL6 (gene 3569); experiment: LTEA_HepaRG_IL6: Life Technologies and Expression Analysis (LTEA) Assay for Interleukin 6 (IL6) using HepaRG (AID 2283509)
Summary of the method: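 Transcript levels, normalized to three housekeeping genes, were quantified by qRT-PCR after 48 h chemical treatment of HepaRG cells. Eight-point half-log series from 100 uM in 0.5% DMSO, duplicates. Fitted both directions against DMSO baseline.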

[15] = read-out: Interleukin 6 Receptor (IL6R), IL6R (gene 3570); experiment: LTEA_HepaRG_IL6R: Life Technologies and Expression Analysis (LTEA) Assay for Interleukin 6 Receptor (IL6R) using HepaRG (AID 2283510)
Summary of the method: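 In this HepaRG screen, test chemicals act on cells for 48 h at up to 100 uM (eight half-log points, duplicate wells). IL6R expression is quantified by qRT-PCR after normalization to ACTB, GAPDH and POLR2A, with DMSO as baseline.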

[16] = read-out: Potassium channel subfamily K member 1 (KCNK1), KCNK1 (gene 3775); experiment: LTEA_HepaRG_KCNK1: Life Technologies and Expression Analysis (LTEA) Assay for Potassium channel subfamily K member 1 (KCNK1) using HepaRG (AID 2283511)
Summary of the method: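 KCNK1 transcript measured by TaqMan qRT-PCR against three housekeeping genes, after HepaRG cells were treated 48 h with eight half-log concentrations (top 100 uM, 0.5% DMSO). Curves fitted bidirectionally relative to vehicle.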

[17] = read-out: Keratin 19 (KRT19), KRT19 (gene 3880); experiment: LTEA_HepaRG_KRT19: Life Technologies and Expression Analysis (LTEA) Assay for Keratin 19 (KRT19) using HepaRG (AID 2283512)
Summary of the method: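 KRT19 transcript measured by TaqMan qRT-PCR, referenced to three housekeeping genes, after HepaRG cells received test chemicals for 48 h. Eight half-log concentrations, top 100 uM, 0.5% DMSO vehicle; increases and decreases both fitted.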

[18] = read-out: JUN Transcription Factor, JUN (gene 3725); experiment: LTEA_HepaRG_JUN: Life Technologies and Expression Analysis (LTEA) Assay for JUN Transcription Factor using HepaRG (AID 2283513)
Summary of the method: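 Gene-expression endpoint: JUN mRNA (qRT-PCR, normalized to three reference genes) in HepaRG cultures treated 48 h with chemicals, duplicate wells, 100 uM maximum with half-log dilutions; bidirectional fitting relative to 0.5% DMSO.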

Measured: AC50

COc1cnc(OC)n2nc(NS(=O)(=O)c3c(OCC(F)F)cccc3C(F)(F)F)nc12
active: [2] 9.46 µM | [3] 26.2 µM | [9] 50 µM | [10] 31.8 µM | [11] 10.3 µM
inactive: all other assays above

CCCCNC(=O)n1c(NC(=O)OC)nc2ccccc21
inactive: all assays above

CCCC1COC(Cn2cncn2)(c2ccc(Cl)cc2Cl)O1 (stereo unspecified)
active: [1] 36.3 µM | [2] 31.7 µM | [3] 60.9 µM | [4] 37 µM | [6] 35.6 µM | [7] 50 µM | [8] 64.5 µM | [9] 90.5 µM | [10] 36.5 µM | HGF (gene 3082) 50 µM | [11] 25.5 µM | [12] 77.1 µM | [13] 34.4 µM | [14] 83.2 µM | [17] 1.12 µM
inactive: [5] | [15] | [16] | [18]

CCCCNC(=O)OCC#CI
active: [1] 50 µM | [3] 50 µM | [4] 9.92 µM | [5] 0.00766 µM | [9] 50 µM
inactive: all other assays above
